Bioassay records deposited in PubChem by National Center for Advancing Translational Sciences (NCATS).
LmPK inh: LmPK (Leishmania mexicana) enzyme inhibition; purified LmPK, Kinase-Glo ATP luminescence, 1 h; Potency, µM (titrated, usually from 57.5 µM), inactives show top-dose activity change, negative = inhibition, actives largely listed as inhibitors; Q27686; 290,000 compounds, 0.37% hits; AID 1721; note: potency is the fitted concentration of half-maximal effect; % is set by controls: 0 for no effect and ±100 for the full control effect
Target sequence (Q27686 whole entry, looked up): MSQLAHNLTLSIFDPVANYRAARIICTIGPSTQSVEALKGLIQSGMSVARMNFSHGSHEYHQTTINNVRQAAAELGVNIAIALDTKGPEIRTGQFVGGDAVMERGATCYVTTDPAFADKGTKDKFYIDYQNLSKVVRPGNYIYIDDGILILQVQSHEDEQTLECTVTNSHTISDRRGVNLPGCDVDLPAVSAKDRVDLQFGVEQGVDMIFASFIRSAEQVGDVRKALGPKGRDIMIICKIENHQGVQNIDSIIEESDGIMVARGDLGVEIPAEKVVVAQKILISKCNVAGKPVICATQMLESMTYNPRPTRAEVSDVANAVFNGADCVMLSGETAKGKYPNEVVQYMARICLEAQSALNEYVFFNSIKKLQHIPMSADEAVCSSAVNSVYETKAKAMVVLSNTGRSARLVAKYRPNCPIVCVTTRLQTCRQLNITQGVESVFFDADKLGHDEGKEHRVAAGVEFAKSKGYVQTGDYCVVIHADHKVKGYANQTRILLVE
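Screened at intermediate enzyme activity to detect both inhibitors and activators: LmPK at 0.1 nM, with a 0.5 nM enzyme column as activation reference. PEP 0.5 mM, ADP 0.1 mM; ATP detected by luminescence after 1 h.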
TbPYK inhibitor: blocks Trypanosoma brucei pyruvate kinase | Q57TT1 | 410,000 compounds, 0.12% hits | Potency, µM (series often up to 76.8 µM), for the others: at the highest dose activity, negative = inhibition, hits mostly inhibitors | TbPYK enzyme, Kinase-Glo Plus ATP luminescence, 45 min; note: potency is the fitted concentration of half-maximal effect; % is set by controls: 0 for no effect and ±100 for the full control effect; nearly all actives have a fitted effect of over 50% in size
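Luminescent Kinase-Glo Plus end-point after 45 min room-temperature reaction of T. brucei pyruvate kinase started with 130 uM ADP (final). Buffer TEA 50 mM pH 7.2 with KCl, MgCl2, BSA, Tween-20; titration-based qHTS with fitted concentration-effect curves.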
RE007 growth inh: less growth of the S. pombe RE007 Vpr strain. S. pombe RE007 Vpr strain, BacTiter-Glo ATP luminescence, 24 h. Potency, µM (highest dose often 92.2 µM), for inactives: top-dose activity change, negative = less growth, usual class: inhibitors. 360,000 compounds, 0.21% hits; active = well fitted falling curve with a large enough effect; inconclusive = small, poorly fitted or top-dose-only effect; inactive = no such curve, though single readings can be large or run the other way; note: potency is the fitted concentration of half-maximal effect; % is set by controls: 0 for no effect and ±100 for the full control effect; nearly all actives have a fitted effect of over 50% in size
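Fission yeast RE007 carrying one integrated HIV-1 vpr copy, seeded at OD 0.01 in PMG+AL medium with 23 nL pinned compound. Grown 24 h at 30 degrees; viability read by BacTiter-Glo luminescence after 5 min.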
FBPA Giardia inh: blocks Giardia fructose-bisphosphate aldolase activity; A8B2U2; purified Giardia FBPA; Potency, µM (series often up to 59.6 µM), for the others: top-dose activity, negative = inhibition, most hits filed as inhibitors; 290,000 compounds, 0.71% hits; note: potency is the fitted concentration of half-maximal effect; % is set by controls: 0 for no effect and ±100 for the full control effect; nearly all actives have a fitted effect of over 55% in size
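40 nM FBPA preincubated 10 min at RT with compound (up to 57.5 uM final), then substrate plus GAPDH/TPI/NAD/arsenate coupling and diaphorase/resazurin added. Fluorescence read after 20 min at RT, 525/598 nm.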
Shiga toxin inh: inhibitors of Shiga toxin in Vero cells; inhibition, % at 38.7 µM; Vero cells, Shiga toxin protein synthesis inhibition reporter; AID 2315; 290,000 compounds, 9.2% hits; in the data active = inhibition mostly above about 28%, no sharp cut-off; inactive = mostly below about 43%; note: 0% is about no effect
CHX counter: affects cycloheximide protein synthesis inhibition readout, counter-screen; max response, %; cell reporter, cycloheximide protein synthesis inhibition counterscreen; 300,000 compounds, 12% hits; in the data active = max response mostly above about 13%, no sharp cut-off; inactive = mostly below about 14%; note: read at 38.3 µM for the half of the compounds with a filed dose; 0% is about no effect
The depositor's hits bear a star; ? = inconclusive; · = no result given; [ ] = another dose, or the depositor's remark. Only a selection was taken, and hits are over-represented in it overall. Unless noted, calls come from the whole dose curve; as a rule, active = well fitted curve in the direction sought with a large enough effect; inconclusive = small, poorly fitted or top-dose-only effect, or another doubt; inactive = no such curve, though single readings can be large; an effect the other way counts as inactive or inconclusive.

SMILES	LmPK inh	TbPYK inhibitor	RE007 growth inh	FBPA Giardia inh	Shiga toxin inh	CHX counter
Cc1cccc(-c2nc(CCNC(=O)COc3ccccc3)cs2)c1	·	0.0%	·	·	·	·
Cn1c(C(=O)Nc2ccc(OC(F)(F)F)cc2)cc2c(=O)n3ccccc3nc21	·	2.4%	·	·	·	·
COc1ccc(NC(=S)NCCN2CCC(C)CC2)cc1Cl	2.1%	-29.9%	-28.6%	14.1µM*	17.0	3.2
CC1CCN(C(=O)c2c(NC(=O)c3ccccc3F)sc3c2CCC(C(C)(C)C)C3)CC1 (stereo unspecified)	·	-15.3%	·	·	·	·
O=C(CSc1ccc2nc(-c3ccccc3)cn2n1)Nc1ccccc1	·	-4.1%	·	·	·	·
Cc1ccc(S(=O)(=O)Nc2cc(C(=O)NCCN(C)C)ccc2N2CCCC2)cc1	-3.5%	-1.4%	-3.3%	5.3%	-7.9	-4.4
COc1cc(NC(=O)c2cc(-c3ccccc3Cl)on2)cc(OC)c1OC	2.5%	1.6%	-0.9%	-3.3%	-5.4	1.4
Cc1onc(C(=O)Nc2cccc(C(F)(F)F)c2)c1[N+](=O)[O-]	-0.4%	-6.3%	-10.9%	·	21.9	26.8*
COc1ccc(C2NC(=S)NC(C)=C2C(=O)Nc2ccccn2)cc1 (stereo unspecified)	-1.5%	2.3%	2.3%	2.5%	34.1*	36.3*
CN(C)S(=O)(=O)c1ccc(N2CCCC2)c(C(=O)Nc2nccs2)c1	·	-4.4%	3.7%	·	·	·
COc1ccc(CCNC(=O)c2cc(-c3ccccc3OC)on2)cc1OC	10.9%	2.8%	-2.5%	1.7%	43.0	14.6
COc1ccc(/C=C/C(=O)c2cc3c(cc2N)OCO3)cc1	?	-17.0%	?	-12.3%	80.2*	33.0*
Cc1ccc(Nc2ccc([N+](=O)[O-])nc2[N+](=O)[O-])cc1	-1.8%	-13.2%	-0.2%	-20.5%	-2.1	21.5*
CCOC(=O)c1cnc(-c2ccccc2)nc1N	-17.7%	0.5%	-21.5%	-4.6%	125.7*	57.3*
Cc1nc(/N=C(\N)Nc2ccccc2)nc2ccccc12	2.4%	·	·	-6.1%	43.4	15.9*
O=C(CC1Sc2ccccc2NC1=O)OCC(=O)N1CCc2ccccc21 (stereo unspecified)	1.3%	-5.0%	17.0%	5.8%	91.6*	31.8*
Cn1cccc1C(=O)OCC(=O)NC(=O)NC1CCCCC1	3.4%	-8.7%	-3.9%	4.2%	63.5	41.0*
CC(=O)Nc1ccc(NC(=O)CCc2ccc(C)o2)cc1	7.7%	1.8%	0.4%	·	-5.9	2.0
O=C(OCc1cnc(Cl)s1)c1cccs1	2.4%	-0.7%	-6.4%	5.2%	-7.0	2.6
CSc1nsc(SCc2ccc(F)cc2)n1	-7.1%	-2.6%	-13.6%	-10.1%	7.8	12.7*
Cc1ccc(F)cc1NC(=O)CCc1c(C)nn(-c2ccc(N3CCOCC3)nn2)c1C	·	-3.3%	·	·	·	·
COc1cc(/C=C/C(=O)N2C(=O)c3cccc(N)c3C2=O)cc(OC)c1OC	0.6%	5.3%	7.2%	9.3%	11.4	-3.1
O=C(CSc1nc2c(cnn2-c2ccc(F)cc2)c(=O)[nH]1)Nc1ccccc1C(F)(F)F	·	-11.7%	·	·	·	·
Cc1ccccc1CNc1nc(N(C)C)nc2c1cnn2C	·	-8.5%	·	·	·	·
C/C1=C/C(=O)O[C@@H]2C[C@@H](CC[C@H](C)/C=C\CC1)O[C@@](O)(C1CSC(=O)N1)C2 (stereo partly specified)	·	·	·	-0.6%	-2.9	-5.0
SMILES	LmPK inh	TbPYK inhibitor	RE007 growth inh	FBPA Giardia inh	Shiga toxin inh	CHX counter
COc1cc(/C=N/N=C(N)N)ccc1OCc1ccc(Cl)cc1	0.3%	-0.5%	9.3%	-1.6%	76.5	39.7*
COc1ccc(Cn2c(-c3ccc(OC)cc3)nc3ccccc32)cc1	2.0%	-0.4%	-13.0%	-8.6%	11.9	7.4
Nc1cccc(-c2cn3cc(C(F)(F)F)cc(Cl)c3n2)c1	-28.0%	-6.4%	-6.2%	-2.3%	64.0*	36.4*
COc1cccc(NC(=O)Nc2ccccc2SC)c1	?	-14.5%	-19.5%	-8.6%	84.0*	37.2*
OC(CCc1cccc(Cl)c1)c1cccs1 (stereo unspecified)	-8.0%	4.2%	-12.5%	5.7%	44.4*	34.6*
Cc1c(C(=O)N2CCCC2)oc2ccc(Br)cc12	-8.3%	0.9%	-20.9%	·	42.2*	34.8*
CC(=O)/C=C(\C)N=Nc1c(O)[nH]c2ccccc12	-1.6%	1.0%	6.1%	-9.8%	56.3*	32.3*
